# According to PubChem BioAssay (NCATS):
# Inconclusive results are not listed. Values without a mark were called inactive. Activity calls are given as the source filed them. Calls come from the whole dose curve; as a rule, active = well fitted cell-killing curve with a large enough effect; inconclusive = small, poorly fitted or top-dose-only effect; inactive = no such curve, though single readings can be large or run the other way. Positions of bridges follow the written chain, without caps; N, C: chain ends. Non-standard residues stand in square brackets, D forms with d. Residues, ends and D or L forms follow the SMILES beside them. ξ: configuration not given here. *: point of attachment. Octanoyl(6-Me) = CCC(C)CCCCC(=O)*; ξThr(3R) = C[C@@H](O)C(N)C(=O)O; dDab = NCC[C@@H](N)C(=O)O; Dab = NCC[C@H](N)C(=O)O; Nva = CCC[C@H](N)C(=O)O; Cbz = O=C(OCc1ccccc1)*
# Assay: Quantitative High-Throughput drug screen in 47 multiple myeloma cell lines against the NCATS MIPE library collection: NCIH929_DSMZ cell viability assay (AID 1918978); note: nearly all actives have a fitted effect of over 35% in size
# Details: NCI-H929 myeloma viability, CellTiter-Glo ATP, 48 h; series mostly up to 45.8 µM; viability, % of control: at the top concentration
# Description: PI: Beverly A. Mock Ph.D.
# Laboratory of Cancer Biology and Genetics,
# Center for Cancer Research, National Cancer Institute,
# National Institute of Health, Bethesda, Maryland
# Drug resistance and disease progression are common in multiple myeloma (MM) patients, underscoring the need for new therapeutic combinations. […] We hypothesized that effective combinations would reduce MYC expression and enhance p16 activity. […] These preclinical data identify potentially useful drug combinations for evaluation in drug-resistant MM and reveal potential mechanisms of combined drug sensitivity.
# Described herein is the primary MIPE qHTS used to cherrypick compounds. Validated compounds were then further tested for potential synergistic activiy.
# [1] Peat TJ, Gaikwad SM, Dubois W, Gyabaah-Kessie N, Zhang S, Gorjifard S, Phyo Z, Andres M, Hughitt VK, Simpson RM, Miller MA, Girvin AT, Taylor A, Williams D, D'Antonio N, Zhang Y, Rajagopalan A, Flietner E, Wilson K, Zhang X, Shinn P, Klumpp-Thomas C, McKnight C, Itkin Z, Chen L, Kazandijian D, Zhang J, Michalowski AM, Simmons JK, Keats J, Thomas CJ, Mock BA. Drug combinations identified by high-throughput screening promote cell cycle transition and upregulate Smad pathways in myeloma. Cancer Lett. 2023 Aug 1;568:216284. doi: 10.1016/j.canlet.2023.216284. Epub 2023 Jun 24. PMID: 37356470; PMCID: PMC10408729.
# SEQUENCE No. (e.g., 1, 2, 3, etc.); […] (e.g., Cells, Incubation, Reagent, etc.); VALUE and DESCRIPTION.
# 1; Cells; 5 uL; white, solid bottom 1536-well Greiner assay plate.
# 2; Compounds; 23 nL; Kalypsis pin tool (Wako USA) equipped with a 1536-well pin head to transfer to the assay plates.
# 3; Incubation; 48 hours; 37C incubation.
# 4; Reagent;5uL; CellTiter Glo (Promega).
# 5; Detector; 425V; Luminescence; Viewlux PerkinElmer.
# NOTES (numbers refer to Sequence numbers above)
# 1. The cell-based screening methods employed in this study were like those previously published. Briefly, the corresponding myeloma cell lines were screened in 1,536-well plates with 500 cells, 5-uL per well for inhibition of cell viability (assessed by measuring ATP levels with CellTiterGlo).
# 2. NCATS MIPE 4.0 library of approved and investigational drugs were added using the Kalypsis pin tool. Wells treated with DMSO only for 100% viability and media only for 0% viability were used as controls.
# 3. The assay plates were covered and incubated for 48 hours in a 37C, 5% CO2 incubator with controlled humidity.
# 4. After 48 hours, CellTilter-GloTM luminescent substrate mix (Promega) reagent was added to the assay plate and plates we incubated for 5 min at room temperature.
# 5. Signal was measured as median relative luminescence units on a ViewLux (PerkinElmer) multiplate reader.
# [1] Heske CM, Davis MI, Baumgart JT, Wilson K, Gormally MV, Chen L, Zhang X, Ceribelli M, Duveau DY, Guha R, Ferrer M, Arnaldez FI, Ji J, Tran HL, Zhang Y, Mendoza A, Helman LJ, Thomas CJ. Matrix Screen Identifies Synergistic Combination of PARP Inhibitors and Nicotinamide Phosphoribosyltransferase (NAMPT) Inhibitors in Ewing Sarcoma. Clin Cancer Res. 2017 Dec 1;23(23):7301-7311. doi: 10.1158/1078-0432.CCR-17-1121. Epub 2017 Sep 12. PMID: 28899971; PMCID: PMC6636827.
# Potency is the fitted concentration of half-maximal effect.
SMILES,Potency,"viability, % of control"
CC[C@@]1([C@@H]2O[C@@H]([C@H]3O[C@@](O)(CO)[C@H](C)C[C@H]3C)C[C@H]2C)CC[C@H]([C@]2(C)CC[C@]3(C[C@H](O)[C@@H](C)[C@@H]([C@@H](C)[C@@H](OC)[C@H](C)C(=O)O)O3)O2)O1,288 nM (active),–
CC(=O)N[C@H]1[C@@H]([C@H](O)[C@H](O)CO)OC(C(=O)O)=C[C@@H]1N=C(N)N,–,105%
CC(Oc1ccc(O)cc1)(P(=O)(O)O)P(=O)(O)O,–,87.7%
CCc1cnn2c(NCc3ccc[n+]([O-])c3)cc(N3CCCC[C@@H]3CCO)nc12,23.5 nM (active),–
C=CC(=O)Nc1cc(NC(=O)c2ccc(C)c(NC(=O)c3ccno3)c2)cc(C(F)(F)F)c1,16600 nM (active),–
CN1[C@H]2CC(OC(=O)[C@@H](CO)c3ccccc3)C[C@H]1[C@H]1O[C@H]12 (stereo not given in full),–,108% [at 23.2 µM]
Cn1cc(C[C@@H](N)C(=O)O)c2ccccc21,–,112% [at 23.2 µM]
NS(=O)(=O)OC[C@@H]1C[C@@H](n2ccc3c(N[C@H]4CCc5ccccc54)ncnc32)C[C@H]1O,833 nM (active),–
Cc1nc(NC(=O)N2CCC[C@@H]2C(N)=O)sc1-c1ccnc(C(C)(C)C(F)(F)F)c1,148 nM (active),–
C[N+](C)([O-])CCNc1ccc(NCC[N+](C)(C)[O-])c2c1C(=O)c1c(O)ccc(O)c1C2=O,–,116%
Nc1ccc(C(=O)Nc2cccc(-c3nc(N4CCOCC4)c4oc5ncccc5c4n3)c2)cn1,2640 nM (active),–
CCC[C@@H](C=O)NC(=O)[C@H](CC(C)C)NC(=O)[C@H](CC(C)C)NC(=O)OCc1ccccc1 (Cbz-Leu-Leu-[Nva]-aldehyde),296 nM (active),–
CC(C)NC[C@@H](C(=O)N1CCN(c2ncnc3c2[C@H](C)C[C@H]3O)CC1)c1ccc(Cl)cc1,105 nM (active),–
Cc1cc(C(=O)NOCCO)c(Nc2ccc(I)cc2F)n(C)c1=O,7.4 nM (active),–
COc1cc(C(=O)NC2CCN(C)CC2)ccc1Nc1ncc2c(n1)N(C1CCCC1)CCC(=O)N2C(C)C,10500 nM (active),–
CCc1ccc(C(=O)Nc2cc(CN3CCN(C)CC3)cc(C(F)(F)F)c2)cc1C#Cc1cnc2ccnn2c1,10500 nM (active),–
O=C(C=CC=Cc1ccc2c(c1)OCO2)N1CCCCC1,–,85.2%
OC[C@@H](O)[C@@H](O)[C@H](O)[C@@H](O)CO,–,104%
CC(=O)ON=C1C(c2c(O)[nH]c3cc(Br)ccc23)=Nc2ccccc21,2090 nM (active),–
C[C@H]1[C@@H](OC(=O)CCC(=O)O)O[C@@H]2O[C@@]3(C)CC[C@@H]4[C@H](C)CC[C@@H]1[C@@]24OO3,2640 nM (active),–

SMILES,Potency,"viability, % of control"
O=C(O)c1ccc(Nc2ncc3c(n2)-c2ccc(Cl)cc2C(c2c(F)cccc2F)=NC3)cc1,4180 nM (active),–
N#Cc1c(C2CCNCC2)cc(-c2c(O)cccc2OCC2CC2)nc1N,20900 nM (active),–
O=C(O)C[C@H](O)C[C@H](O)C=Cc1c(C2CC2)nc2ccccc2c1-c1ccc(F)cc1,3720 nM (active),–
FC(F)c1nc2ccccc2n1-c1nc(N2CCOCC2)nc(N2CCOCC2)n1,105 nM (active),–
O=C(Nc1cccc(Nc2ncc(Br)c(NCCc3cnc[nH]3)n2)c1)N1CCCC1,7430 nM (active),–
CCN(C(=O)c1c(O)c2c(Cl)cccc2n(C)c1=O)c1ccccc1,–,122%
COc1cccc2c1C(=O)c1c(O)c3c(c(O)c1C2=O)C[C@@](O)(C(=O)CO)C[C@@H]3O[C@H]1C[C@H](N)[C@H](OC2CCCCO2)[C@H](C)O1 (stereo not given in full),935 nM (active),–
C=C1C[C@@]2(O)O[C@@]3(C[C@H]2C(C)C)[C@H](C)CC[C@H]13,–,79.3%
O=C(Nc1nnc(-c2ccco2)o1)c1cc(-c2ccccc2)nc2ccccc12,18700 nM (active),–
CNC(=O)c1ccc(Nc2cc(Nc3ccccc3S(=O)(=O)C(C)C)c3cc[nH]c3n2)nc1,935 nM (active),–
O=c1c(O)c(-c2ccc(O)c(O)c2)oc2cc(O)ccc12,18700 nM (active),–
COc1cc(O)c2c(c1)C1OC1C[C@H](O)[C@H](O)C(=O)C=CC[C@H](C)OC2=O (stereo not given in full),1480 nM (active),–
CCC(C)CCCCC(=O)N[C@@H](CCN)C(=O)NC(C(=O)N[C@H](CCN)C(=O)N[C@@H]1CCNC(=O)C([C@@H](C)O)NC(=O)[C@@H](CCN)NC(=O)[C@@H](CCN)NC(=O)[C@@H](CC(C)C)NC(=O)[C@H](Cc2ccccc2)NC(=O)[C@H](CCN)NC1=O)[C@@H](C)O (stereo partly drawn) ({Octanoyl(6-Me)}-[Dab][ξThr(3R)][dDab][dDab][Dab]F[dL][dDab][dDab][ξThr(3R)]; lactam 4-C),–,114%
O=C(O)C=Cc1ccc(Cn2ccnc2)cc1,–,111%
O=C(C=Cc1ccc(CN(CCO)CCc2c[nH]c3ccccc23)cc1)NO,105 nM (active),–
O=C(Nc1cc2cc[nH]c2cn1)c1ccccc1,8330 nM (active),–
COC[C@H](NC(=O)c1cnc(C)s1)C(=O)N[C@@H](COC)C(=O)N[C@@H](Cc1ccccc1)C(=O)[C@@]1(C)CO1,52.6 nM (active),–
NC1=N[C@H]2[C@H](CS[C@H]2CCCCC(=O)O)N1,–,111% [at 23.2 µM]
CC(C)C[C@H](NC(=O)[C@@H](NC(=O)c1cccc(-c2ccccc2)n1)[C@@H](C)O)B(O)O,11.8 nM (active),–
C[C@H](CCC(=O)O)[C@H]1CC[C@H]2[C@@H]3[C@H](O)C[C@@H]4C[C@H](O)CC[C@]4(C)[C@@H]3CC[C@]12C,–,104%
